Compound activity: PubChem, National Center for Advancing Translational Sciences (NCATS)
Compounds with a hit are over-represented: about 21% of the library has one in this group of screens.
Pf growth 48h: Primary qHTS for delayed death inhibitors of the malarial parasite plastid, 48 hour incubation; P. falciparum luciferase growth in erythrocytes, 48 h; Potency, µM (series often up to 28.7 µM), for the others: top-dose activity change, negative = inhibition, actives largely listed as inhibitors; 310,000 compounds, 5.9% hits; AID 504832, 2011; further: potency means the concentration at half of the fitted maximal effect; on the % scale 0 is the no-effect control and ±100 the full control effect
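Firefly luciferase activity from engineered P. falciparum reports growth; inhibitors lower the luminescent signal. Cultures contained 2% hematocrit erythrocytes at 0.1% final parasitemia.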
Pf growth 96h: Primary qHTS for delayed death inhibitors of the malarial parasite plastid, 96 hour incubation; 320,000 compounds, 6.9% hits; Potency, µM (top dose mostly 28.7 µM), for inactives: top-dose activity change, negative = inhibition, hits mostly inhibitors; P. falciparum luciferase reporter growth, 96 h; further: potency means the concentration at half of the fitted maximal effect; on the % scale 0 is the no-effect control and ±100 the full control effect
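Compounds incubated with erythrocytes infected by luciferase-expressing P. falciparum (2% hematocrit, 0.05% parasitemia final) for 96 hours, 37 C in 5% CO2. Growth inhibition scored as decreased luciferase luminescence.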
CHX counter: Cycloheximide Counterscreen for Small Molecule Inhibitors of Shiga Toxin; cell reporter, cycloheximide protein synthesis inhibition counterscreen; max response, %; 300,000 compounds, 12% hits; AID 2314, 2010; in the data active means max response mostly above about 13%, no sharp cut-off; inactive means mostly below about 14%; further: read at 38.3 µM for the half of the compounds with a filed dose; 0% is about no effect
Shiga inhibitor: A qHTS for Small Molecule Inhibitors of Shiga Toxin. 290,000 compounds, 9.2% hits. AID 2315, 2010. Vero cells, Shiga toxin protein synthesis inhibition reporter. inhibition, % at 38.7 µM; in the data active means inhibition mostly above about 28%, no sharp cut-off; inactive means mostly below about 43%; further: 0% is about no effect
The depositor's hits bear a star; ? = inconclusive; nt = no result shown; + = active, no number; ! = a repeat was not active. Unless noted, the call rests on the fitted dose curve; in most records, active means well fitted inhibition curve with a large enough effect; inconclusive means small, poorly fitted or top-dose-only effect, or another doubt; inactive means no such curve, though single readings can be large or run the other way.

SMILES	Pf growth 48h	Pf growth 96h	CHX counter	Shiga inhibitor
CCCN1CCN(CCCNC(=O)Cn2nc(-c3ccccc3)ccc2=O)CC1	4.2%	42.8%	-2.6	2.0
CCOC(=O)c1ccc(NC(=O)N2CCN(c3ccccc3OC)CC2)cc1	?	72.5%	20.6	94.3
N#Cc1cc2c(nc1SCC(N)=O)CCCCC2	nt	135.4%	17.8*	107.1
COc1ccc(N2C(=O)CC(NNC(=O)c3cccnc3)C2=O)cc1 (stereo not drawn)	?	26.8%	-5.1	-3.9
O=C(COC(=O)/C=C/c1cccc(Cl)c1)NC1CC1	18.5%	?	nt	nt
COc1ccc(C(=O)NCC2CCCO2)cc1OC (stereo not drawn)	14.4%	14.3%	-2.0	12.1
COc1cccc(N2CCN(C(=O)CN(c3cc(C)cc(C)c3)S(=O)(=O)c3c(C)noc3C)CC2)c1	?	10.4µM*	-2.7	-3.2
CN1CCN(CC(=O)N(C)c2nc(-c3ccccc3)cs2)CC1	74.6%	0.0%	60.6*	60.4*
CC1=C(C(=O)OCc2ccccc2)C(c2ccc(Cl)cc2)NC(=O)N1CCCC(=O)O (stereo not drawn)	-15.9%	?	-2.3	-4.4
CCCCN1C(=O)N(c2nnc(C(C)(C)C)s2)C(O)C1c1ccc(C)cc1 (stereo not drawn)	8.28µM*	10.4µM*	16.7*	29.9
CSCC(=O)NC1CCCc2c1cnn2-c1ccc(C)c(C)c1 (stereo not drawn)	-1.7%	?	14.5	57.5*
CCCNC(=O)C1(CC2CC(c3ccccc3)=NO2)CCN(C(=O)C2CCCC2)CC1 (stereo not drawn)	13.1µM*	14.7µM*	nt	nt
COCCN1C(=O)C(=O)/C(=C(/O)c2ccc(S(=O)(=O)N3CCCCC3)cc2)C1c1ccc(O)c(OC)c1 (stereo not drawn)	19.1%	14.4%	-3.6	-9.4
O=C(c1cc([N+](=O)[O-])cc([N+](=O)[O-])c1)N1CCOCC1	12.7%	?	-8.3	-8.6
CC(C)(C)n1nnnc1C(c1cccc(C#N)c1)N1CCCc2ccccc21 (stereo not drawn)	9.28µM*	22.9%	-1.0	-12.3
CCS(=O)(=O)c1ccc(S(=O)(=O)CC)s1	5.4%	-14.4%	-2.7	-8.2
O=C(Nc1ccc(CN2CCS(=O)(=O)CC2)cc1)c1ccc(C(F)(F)F)cc1	?	?	2.1	16.5
CCc1cc(-c2n[nH]c(C)c2-c2nc3ccccc3n2C)c(O)cc1O	?	13.1µM*	-1.2	-13.4
c1ccc(CCC2CCCCN2Cc2nc(-c3ccc4c(c3)OCO4)no2)nc1 (stereo not drawn)	0.2%	5.3%	0.7	-5.4
Cc1ccc(C2=NN3C(C2)c2ccccc2OC32C(=O)Nc3ccccc32)cc1 (stereo not drawn)	-33.2%	-19.5%	41.6*	77.8*
N/C(Cc1cccc2ccccc12)=N\OC(=O)c1cccs1	13.1µM*	9.6%	-1.7	-2.0
O=c1c(Cl)nc2cc(Cl)ccc2n1CCNc1ncc(C(F)(F)F)cc1Cl	13.1µM*	?	-3.1	-4.8
CC(=O)Nc1cc(C(=O)OCC(=O)c2ccc(C)cc2)ccc1C	158.8%	12.3%	85.8*	127.6*
O=C(Cc1cccc(Cl)c1)Nc1ccc(Br)cc1	7.5%	18.5%	16.9*	25.6
CCOc1ccc(OCCC(=O)OCC(=O)NCCc2ccc(S(N)(=O)=O)cc2)cc1	-6.0%	-7.3%	nt	nt
SMILES	Pf growth 48h	Pf growth 96h	CHX counter	Shiga inhibitor
Cc1ccccc1NC(=O)Cn1nnc(-c2ccc(N3CCOCC3)cc2)n1	125.5%	nt	8.4	38.4
O=C(CC(=O)NCc1ccccc1)NCc1ccccc1	12.4%	22.7%	-7.5	26.9
O=C(N/N=C/c1ccc(OCc2ccccc2)cc1)c1cc[n+](Cc2ccccc2)cc1	-2.7%	?	20.4*	36.9*
COc1cccc(CN(C)C(=O)C2CCC(=O)N(Cc3cccc(F)c3)C2)c1 (stereo not drawn)	-9.2%	?	1.1	-24.2
Cc1cccc(N2CCN(C(=O)/C=C/c3cccs3)CC2)c1C	-27.2%	-6.8%	43.5*	64.2*
Cc1ccc(/C=N/NC(=O)CNC(=O)Cc2ccccc2)o1	-2.7%	-10.5%	-7.1	-10.8
COc1ccccc1CNC(=O)C1COc2ccccc2O1 (stereo not drawn)	46.9%	nt	30.1*	42.9*
COc1ccc(CCc2nc(C)ccc2O)cc1	?	37.9%	37.1*	+!
CCOc1ccc(OCC)c(NC(=O)CSc2nnc(C3CC3)n2CC)c1	-16.5%	?	-6.5	22.5
O=C(Cc1c[nH]c2ccccc12)NCC(=O)Nc1ccc(F)c(F)c1F	1.3%	27.7%	nt	nt
